Data: PubChem BioAssay (NCI)
Compounds without any hit were thinned out: in the full panel of roughly 83,000, 20% have a hit.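 Single-concentration screen, 48 h exposure, 96-well plates. Endpoint: percent growth. Below 10 = active.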 Activity calls are given as the source filed them.

Tests used:
Assay in all cases: NCI-60 one-dose screen, 48 h (100 = growth as untreated, 0 = no growth, -100 = all killed)
Settings in all cases: 10 µM unless noted
SR leukemia = test system: SR leukemia
RPMI-8226 leukemia = test system: RPMI-8226 leukemia
OVCAR-8 ovarian = test system: OVCAR-8 ovarian
OVCAR-5 ovarian = test system: OVCAR-5 ovarian
OVCAR-4 ovarian = test system: OVCAR-4 ovarian
SK-OV-3 ovarian = test system: SK-OV-3 ovarian
OVCAR-3 ovarian = test system: OVCAR-3 ovarian
HS 578T breast = test system: HS 578T breast
NCI/ADR-RES ovarian = test system: NCI/ADR-RES ovarian
T-47D breast = test system: T-47D breast
BT-549 breast = test system: BT-549 breast
MDA-MB-435 melanoma = test system: MDA-MB-435 melanoma
SW-620 colon = test system: SW-620 colon
MCF7 breast = test system: MCF7 breast
HCT-116 colon = test system: HCT-116 colon
HCC-2998 colon = test system: HCC-2998 colon
KM12 colon = test system: KM12 colon
IGROV1 ovarian = test system: IGROV1 ovarian

Measured: growth

CCCCCCOc1ccc(C(=N)N(CCCC)CCCC)c2ccccc12
active: SR leukemia -46.9% | RPMI-8226 leukemia -41.2% | OVCAR-8 ovarian -74.6% | OVCAR-5 ovarian -93.8% | OVCAR-4 ovarian -96.4% | SK-OV-3 ovarian -96.4% | OVCAR-3 ovarian -94.2% | HS 578T breast -13.9% | NCI/ADR-RES ovarian -95.3% | T-47D breast -65.5% | BT-549 breast -94.6% | MDA-MB-435 melanoma -89.5% | SW-620 colon -61.3% | MCF7 breast -74.8% | HCT-116 colon -99.2% | HCC-2998 colon -98% | KM12 colon -90.3%

CCCCCCN(C)Cc1ccc(OCCOc2ccc(CN(C)CCCCCC)cc2)cc1
active: SR leukemia -43.7% | RPMI-8226 leukemia -14.4% | HS 578T breast -22% | NCI/ADR-RES ovarian 1.98% | T-47D breast -13.7% | MDA-MB-435 melanoma -17.4% | SW-620 colon -70.2% | MCF7 breast -76.3% | HCT-116 colon -96.1% | HCC-2998 colon -87.5%
inactive: OVCAR-8 ovarian 47.7% | OVCAR-5 ovarian 42.9% | OVCAR-4 ovarian 31.4% | SK-OV-3 ovarian 48.6% | OVCAR-3 ovarian 44.9% | BT-549 breast 26.2%

COc1ccc2c(c1)OC1=C(C(=O)OC1)C2c1cc(OC)c(OC)c(OC)c1 (centres undefined)
inactive: SR leukemia 15.3% | RPMI-8226 leukemia 11.5% | OVCAR-8 ovarian 21.1% | OVCAR-5 ovarian 32.7% | OVCAR-4 ovarian 56.3% | SK-OV-3 ovarian 13% | IGROV1 ovarian 49% | T-47D breast 66.3% | BT-549 breast 34.5% | SW-620 colon 23.2% | MCF7 breast 27.1% | HCT-116 colon 19.3% | KM12 colon 13.1%
active: OVCAR-3 ovarian -55.9% | NCI/ADR-RES ovarian 1.95% | MDA-MB-435 melanoma -38.5% | HCC-2998 colon 6.19%

COC(=O)C(c1ccccc1)C(CC(=O)c1ccccc1)c1ccccc1 (centres undefined)
inactive: SR leukemia 87.5% | RPMI-8226 leukemia 71.1% | OVCAR-8 ovarian 102% | OVCAR-5 ovarian 93.3% | SK-OV-3 ovarian 31.8% | IGROV1 ovarian 83.3% | OVCAR-3 ovarian 81.3% | HS 578T breast 102% | NCI/ADR-RES ovarian 83.5% | T-47D breast 76.2% | BT-549 breast 108% | MDA-MB-435 melanoma 88.8% | SW-620 colon 104% | MCF7 breast 99.5% | HCT-116 colon 88.8% | HCC-2998 colon 96.1%

FC(F)(F)c1cccc(Oc2ccc(Nc3ncnc4ccc(OCCCN5CCOCC5)cc34)cc2Cl)c1
inactive: SR leukemia 10.4% | RPMI-8226 leukemia 32% | OVCAR-8 ovarian 56.1% | OVCAR-5 ovarian 59.7% | OVCAR-4 ovarian 43.7% | SK-OV-3 ovarian 22.1% | IGROV1 ovarian 12.2% | OVCAR-3 ovarian 51.6% | HS 578T breast 72.4% | NCI/ADR-RES ovarian 49.9% | BT-549 breast 78.9% | MDA-MB-435 melanoma 43.2% | SW-620 colon 31.7% | MCF7 breast 28.7% | HCT-116 colon 28% | HCC-2998 colon 29.3% | KM12 colon 17.1%

O=C1c2ccccc2-c2c1c1c(NCCCO)nc3ccccc3c1n2Cc1ccccc1
inactive: RPMI-8226 leukemia 46.2% | OVCAR-8 ovarian 25.9% | OVCAR-5 ovarian 45.6% | OVCAR-4 ovarian 10.7% | SK-OV-3 ovarian 23.8% | IGROV1 ovarian 15.7% | OVCAR-3 ovarian 14.4% | T-47D breast 78.2% | MDA-MB-435 melanoma 18.2% | SW-620 colon 25.2% | HCC-2998 colon 26.1% | KM12 colon 38.3%
active: SR leukemia 5.22% | NCI/ADR-RES ovarian 3.37% | BT-549 breast -37.7% | MCF7 breast -23.2% | HCT-116 colon -57.3%

CCCCCCCCCCCCCCCCCCOc1ccccc1N
inactive: SR leukemia 75.4% | RPMI-8226 leukemia 12.1% | OVCAR-8 ovarian 70.9% | OVCAR-5 ovarian 101% | OVCAR-4 ovarian 55% | SK-OV-3 ovarian 74.7% | IGROV1 ovarian 75.1% | OVCAR-3 ovarian 44.9% | HS 578T breast 84.2% | NCI/ADR-RES ovarian 86.9% | MDA-MB-435 melanoma 78.7% | SW-620 colon 98.7% | MCF7 breast 75.4% | HCT-116 colon 44% | HCC-2998 colon 88.8% | KM12 colon 39.8%
active: BT-549 breast -5.26%

CC[N+](CC)(CCCC(C)[N+]1(Cc2ccccc2)C(C)=CC=C1C)Cc1ccccc1 (centres undefined)
inactive: SR leukemia 90.1% | RPMI-8226 leukemia 33.6% | OVCAR-8 ovarian 101% | OVCAR-5 ovarian 88.1% | OVCAR-4 ovarian 62.1% | SK-OV-3 ovarian 101% | IGROV1 ovarian 62.4% | OVCAR-3 ovarian 64% | NCI/ADR-RES ovarian 97.7% | BT-549 breast 82.9% | MDA-MB-435 melanoma 82.8% | SW-620 colon 89% | MCF7 breast 81% | HCT-116 colon 47.6% | HCC-2998 colon 80.8% | KM12 colon 81.7%

COc1ccc(-c2nc3sccn3c2/C=C/C(=O)c2cc(OC)c(OC)c(OC)c2)cc1
active: RPMI-8226 leukemia -39.1%
inactive: SR leukemia 55.4% | OVCAR-8 ovarian 49.9% | OVCAR-5 ovarian 103% | OVCAR-4 ovarian 54.7% | SK-OV-3 ovarian 68.5% | OVCAR-3 ovarian 53.7% | HS 578T breast 71.1% | NCI/ADR-RES ovarian 47.5% | BT-549 breast 46.9% | MDA-MB-435 melanoma 29.8% | SW-620 colon 72.5% | MCF7 breast 17.2% | HCT-116 colon 42% | HCC-2998 colon 71.2% | KM12 colon 35.8%
